Reference: PubChem BioAssay
Activity calls are given as the source filed them. Unless noted, no rule for the calls is given here.

Columns and labels:
[1] = compounds binding Alexa647 anti-His antibody – biochemical, small-molecule microarray, 635 nm fluorescence, artefact control for SMM control protein annotation, primary screen (AID 1128); details: higher = more signal;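 also: score merges feature fluorescence with signal-to-noise for each printed compound spot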
[2] = test system: Human papillomavirus type 1a E7 protein (residues 1-88); assay: HPV1a E7 small-molecule binders, primary screen, biochemical, small-molecule microarray, residues 1-88, 635 nm (AID 1129); details: small-molecule microarray binding, fluorescence 635 nm; higher = more signal
[3] = molecular target: Focal adhesion kinase 1 (Homo sapiens) (UniProt Q05397); assay: PTK2 protein binding on printed compound slides – biochemical, small-molecule microarray, 635/667 nm fluorescence, BSA, DTT, primary screen (AID 1130); details: 635 nm fluorescence, higher = more signal;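 also: composite of spot emission at 667 nm and signal to noise over triplicate slides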
[4] = test system: Fibrinogen (Alexa647-labelled); assay: Alexa647-fibrinogen binding to printed small molecules – biochemical, small-molecule microarray, 635/667 nm fluorescence, artefact control for SMM control-protein annotation, profiling panel (AID 1131); details: fibrinogen-A647 binding fluorescence, higher = more signal;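 also: z-score merges 667 nm fluorescence with per-spot signal-to-noise over triplicate slides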
[5] = molecular target: Follistatin (Homo sapiens) (UniProt P19883); assay: FST protein binding to printed compounds – biochemical, small-molecule microarray, 635/667 nm fluorescence, primary screen (AID 1132); details: 635 nm fluorescence, higher = more signal
[6] = molecular target: Fibroblast growth factor 2 (Homo sapiens) (UniProt P09038); assay: basic fibroblast growth factor binding to printed compounds – biochemical, small-molecule microarray, 635/667 nm fluorescence, primary screen (AID 1133); details: FGF2, fluorescence 635/667, higher = more signal
[7] = JC-1 mitochondrial potential readout, lung cancer cells – cell-based, A549, JC-1 fluorescence, basal, 24 h, 100 nL, profiling panel (AID 1138); details: higher = more signal;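 also: A549 lung adenocarcinoma cells under basal conditions with no added stimulus; test concentration not given here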
Lefty1 = Lefty1 protein binding to printed compounds – biochemical, small-molecule microarray, 635/667 nm fluorescence, primary screen (AID 1139); details: fluorescence 635/667, higher = more signal
[8] = test system: wheat germ agglutinin (Triticum aestivum), Alexa647-labelled; assay: Alexa647-WGA lectin binding to printed small molecules – biochemical, small-molecule microarray, 635/667 nm fluorescence, artefact control for SMM control-protein annotation, profiling panel (AID 1140); details: WGA-A647 binding, 635 nm fluorescence, higher = more signal;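 also: score merges 667 nm feature emission with signal to noise over triplicate slides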
[9] = molecular target: Luciferin 4-monooxygenase (Photinus pyralis) (UniProt P08659); assay: inhibition of purified Photinus pyralis luciferase – biochemical, luminescence, purified enzyme, 2006 set, primary screen (AID 1141); details: purified firefly luciferase, SteadyGlo luminescence, 30 min; higher = more signal, called active from +8 up or from −8 down;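 also: cell-free assay with purified firefly luciferase at 100 ng per well in PBS; test concentration not given here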
[10] = test system: Wnt5a (protein binding on small-molecule microarray); assay: small molecules binding Wnt5a protein – biophysical, small-molecule microarray, 635/667 nm fluorescence, primary screen (AID 1142); details: 635 nm fluorescence, higher = more signal;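 also: fluorescence read at 667 nm with signal to noise per printed feature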
[11] = ATP-based viability of Huh7 replicon cells – cell-based, CellTiter-Glo luminescence, basal, 48 h, cytotoxicity control for HCV replication inhibitor project, primary screen (AID 1143); details: higher = more signal, called active from +8 up or from −8 down;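 also: Huh7 hepatoma cells carrying a hepatitis C replication reporter with no stimulus; test concentration not given here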
[12] = Pseudomonas biofilm growth suppression – PAO1 strain, BacTiter-Glo luminescence, LB-PBS, primary screen (AID 1144); details: P. aeruginosa PAO1 biofilm, 12 h, higher = more signal
[13] = basal CRE-LacZ reporter activity in PC12 – cell-based, unstimulated, primary screen (AID 1145); details: no forskolin, luminescence, 4.5 h, higher = more signal, called active from +8 up or from −8 down
[14] = forskolin-driven CRE-LacZ activity in PC12 – cell-based, CRE-LacZ reporter, forskolin-stimulated, primary screen (AID 1146); details: luminescence, 4.5 h, higher = more signal, called active from +8 up or from −8 down;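 also: PC12 cells with 6xCRE LacZ reporter stimulated by forskolin 10 µM; beta-galactosidase reporter signal reflecting CREB driven transcription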
[15] = molecular target: Streptavidin (Streptomyces avidinii) (UniProt P22629); assay: compounds binding control protein streptavidin – biophysical, small-molecule microarray, 635/667 nm fluorescence, artefact control for SMM compound annotation, primary screen (AID 1147); details: higher = more signal;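 also: signal reflects streptavidin binding to arrayed compounds as a control protein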
[16] = probe aInhba binding on compound microarray – biochemical, small-molecule microarray, 635/667 nm fluorescence, primary screen (AID 1148); details: higher = more signal;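 also: score merges 667nm spot fluorescence with signal-to-noise for antibody binding to printed compounds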
Torsin-1A (Homo sapiens) [17] = molecular target: Torsin-1A (Homo sapiens) (UniProt O14656); assay: TOR1A wild-type binding on microarray – cell lysate, small-molecule microarray, lysate, 635/667 nm, primary screen (AID 1149); details: COS7 hTOR1A-WT lysate, 635 nm fluorescence, higher = more signal
Torsin-1A (Homo sapiens) [18] = molecular target: Torsin-1A (Homo sapiens) (UniProt O14656); assay: torsin A mutant lysate binding on microarrays – cell lysate, small-molecule microarray, COS7 lysate, 635/667 nm fluorescence, primary screen (AID 1150); details: COS7 hTOR1A mutant lysate, 635 nm fluorescence, higher = more signal;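 also: score pools 667 nm emission and signal to noise measuring lysate protein binding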
[19] = test system: Sonic hedgehog protein (Shh); assay: Sonic hedgehog microarray binding compounds – biochemical, small-molecule microarray, 635/667 nm fluorescence, primary screen (AID 1151); details: 635 nm fluorescence, higher = more signal;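 also: Shh protein binding to compounds spotted on small-molecule microarray slides; score combines spot fluorescence intensity with signal-to-noise across triplicate slides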

Chain of Fibroblast growth factor 2 (Homo sapiens) (P09038 whole entry, looked up): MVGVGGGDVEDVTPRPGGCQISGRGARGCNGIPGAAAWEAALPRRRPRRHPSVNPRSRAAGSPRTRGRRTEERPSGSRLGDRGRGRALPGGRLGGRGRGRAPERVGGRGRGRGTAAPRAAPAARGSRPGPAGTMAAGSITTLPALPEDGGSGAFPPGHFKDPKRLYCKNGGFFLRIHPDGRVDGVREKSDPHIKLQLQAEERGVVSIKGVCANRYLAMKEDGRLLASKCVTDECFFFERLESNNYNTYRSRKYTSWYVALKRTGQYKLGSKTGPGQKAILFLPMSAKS
Chain of Focal adhesion kinase 1 (Homo sapiens) (Q05397 whole entry, looked up): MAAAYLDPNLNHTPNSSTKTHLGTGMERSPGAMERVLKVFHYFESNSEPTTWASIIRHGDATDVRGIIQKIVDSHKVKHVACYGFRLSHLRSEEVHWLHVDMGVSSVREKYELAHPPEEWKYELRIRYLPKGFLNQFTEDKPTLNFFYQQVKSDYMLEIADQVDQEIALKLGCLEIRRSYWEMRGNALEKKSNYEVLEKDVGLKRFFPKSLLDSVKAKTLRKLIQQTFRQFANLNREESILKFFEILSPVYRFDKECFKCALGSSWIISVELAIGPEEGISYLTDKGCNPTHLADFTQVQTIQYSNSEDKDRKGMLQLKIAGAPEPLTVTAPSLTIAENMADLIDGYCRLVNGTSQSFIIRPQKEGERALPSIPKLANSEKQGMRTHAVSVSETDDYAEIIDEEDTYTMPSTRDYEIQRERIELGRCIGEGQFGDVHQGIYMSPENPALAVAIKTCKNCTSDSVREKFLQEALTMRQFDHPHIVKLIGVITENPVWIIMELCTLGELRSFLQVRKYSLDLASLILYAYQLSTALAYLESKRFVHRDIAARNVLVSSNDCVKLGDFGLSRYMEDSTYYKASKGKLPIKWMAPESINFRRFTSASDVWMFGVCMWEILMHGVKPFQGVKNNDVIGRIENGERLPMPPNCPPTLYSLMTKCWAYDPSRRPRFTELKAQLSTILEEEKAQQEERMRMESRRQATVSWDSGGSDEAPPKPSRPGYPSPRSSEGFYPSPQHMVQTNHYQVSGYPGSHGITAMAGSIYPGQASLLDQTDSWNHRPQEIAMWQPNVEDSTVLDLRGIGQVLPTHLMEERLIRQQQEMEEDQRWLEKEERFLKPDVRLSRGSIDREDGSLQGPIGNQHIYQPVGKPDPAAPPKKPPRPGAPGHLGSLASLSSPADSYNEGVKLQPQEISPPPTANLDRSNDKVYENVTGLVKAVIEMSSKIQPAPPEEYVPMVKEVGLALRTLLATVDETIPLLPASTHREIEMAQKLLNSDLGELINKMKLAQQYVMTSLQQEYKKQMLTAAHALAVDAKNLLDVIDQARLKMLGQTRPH
Chain of Follistatin (Homo sapiens) (P19883 whole entry, looked up): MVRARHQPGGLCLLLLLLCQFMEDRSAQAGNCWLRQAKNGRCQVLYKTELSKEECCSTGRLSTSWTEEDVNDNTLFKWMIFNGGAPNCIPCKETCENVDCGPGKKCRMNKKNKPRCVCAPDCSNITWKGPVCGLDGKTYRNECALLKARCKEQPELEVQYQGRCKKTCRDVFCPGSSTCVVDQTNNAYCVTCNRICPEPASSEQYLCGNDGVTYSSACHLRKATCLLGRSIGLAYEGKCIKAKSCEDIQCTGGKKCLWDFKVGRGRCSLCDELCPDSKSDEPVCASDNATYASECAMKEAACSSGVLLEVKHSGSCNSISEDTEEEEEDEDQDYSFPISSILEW
Chain of Torsin-1A (Homo sapiens) (O14656 whole entry, looked up): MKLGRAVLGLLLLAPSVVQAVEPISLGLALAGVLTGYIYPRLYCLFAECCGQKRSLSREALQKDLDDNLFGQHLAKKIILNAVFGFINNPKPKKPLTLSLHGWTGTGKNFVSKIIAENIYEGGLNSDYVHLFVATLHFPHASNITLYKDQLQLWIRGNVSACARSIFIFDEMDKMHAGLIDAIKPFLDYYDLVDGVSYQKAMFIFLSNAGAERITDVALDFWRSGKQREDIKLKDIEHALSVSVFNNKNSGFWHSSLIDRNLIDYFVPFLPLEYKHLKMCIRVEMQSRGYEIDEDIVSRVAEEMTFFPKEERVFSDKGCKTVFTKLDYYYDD
Chain of Streptavidin (Streptomyces avidinii) (P22629 whole entry, looked up): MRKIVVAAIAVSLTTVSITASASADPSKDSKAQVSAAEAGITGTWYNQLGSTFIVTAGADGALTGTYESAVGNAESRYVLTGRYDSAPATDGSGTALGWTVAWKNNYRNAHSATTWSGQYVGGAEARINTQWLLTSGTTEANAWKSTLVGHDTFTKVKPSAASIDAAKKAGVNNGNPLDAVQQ
Chain of Luciferin 4-monooxygenase (Photinus pyralis) (P08659 whole entry, looked up): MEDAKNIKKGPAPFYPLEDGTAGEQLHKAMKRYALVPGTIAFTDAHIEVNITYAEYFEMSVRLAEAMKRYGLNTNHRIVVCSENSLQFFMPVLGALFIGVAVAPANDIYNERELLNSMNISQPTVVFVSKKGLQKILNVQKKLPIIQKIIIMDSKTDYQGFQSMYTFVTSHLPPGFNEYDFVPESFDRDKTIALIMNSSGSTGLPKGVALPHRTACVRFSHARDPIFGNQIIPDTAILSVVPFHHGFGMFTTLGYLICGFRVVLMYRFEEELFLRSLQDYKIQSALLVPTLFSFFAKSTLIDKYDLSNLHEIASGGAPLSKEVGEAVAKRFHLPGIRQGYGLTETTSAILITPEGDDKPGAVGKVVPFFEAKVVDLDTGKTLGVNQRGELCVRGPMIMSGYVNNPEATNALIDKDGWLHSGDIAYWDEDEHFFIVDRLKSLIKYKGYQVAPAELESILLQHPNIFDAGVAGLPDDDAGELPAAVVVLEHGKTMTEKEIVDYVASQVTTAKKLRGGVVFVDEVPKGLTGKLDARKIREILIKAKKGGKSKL

Structure (SMILES)	composite z-score [1]	composite z-score [2]	composite z-score [3]	composite z-score [4]	composite z-score [5]	composite z-score [6]	z-score [7]	composite z-score (Lefty1)	composite z-score [8]	z-score [9]	composite z-score [10]	z-score [11]	z-score [12]	z-score [13]	z-score [14]	composite z-score [15]	composite z-score [16]	composite z-score (Torsin-1A (Homo sapiens) [17])	composite z-score (Torsin-1A (Homo sapiens) [18])	composite z-score [19]
CCc1cc2c(nc1CC)CCN(CCC(C)=NO[C@H](C)c1cn([C@@H]3COC[C@H]3O)nn1)C2	-0.0963	-0.139	-0.162	0.522	0.523	0.305	0.537	0.204	0.199	0.221 (inactive)	-0.0763	0.401 (inactive)	1.7 (inactive)	0.238 (inactive)	-0.183 (inactive)	0.383	-0.0963	0.161	0.292	0.282
CC(=O)Nc1ccc([C@@H]2N[C@H](C(=O)O)CC[C@H]2C)cc1	0.328	0.557	1.12	0.669	0.205	0.284	2.05	0.701	-0.11	-1.38 (inactive)	0.101	0.138 (inactive)	-1.51 (inactive)	-0.884 (inactive)	-1.21 (inactive)	-0.0013	-0.101	0.746	0.371	0.2
CO[C@H]1COC(=O)[C@@H](Cc2ccccc2)NC(=O)[C@@H](C)COC(=O)CCC[C@@H]1C	4.12	-0.666	0.0469	-0.179	0.2	0.241	-0.946	0.534	-0.29	0.643 (inactive)	0.0124	-0.382 (inactive)	-0.0381 (inactive)	-1.21 (inactive)	-0.596 (inactive)	-0.343	-0.285	0.656	0.187	0.787
CCOC(=O)[C@H](CC(C)C)NC(=O)CCC1CC(OC(=O)NCCc2ccc(F)cc2)CC2(CCCC(COC(=O)NCCC(C)C)O2)O1 (stereo not given in full)	1.79	0.0471	0.459	0.818	0.601	0.0263	0.427	0.304	0.421	0.403 (inactive)	-0.0436	-0.439 (inactive)	0.288 (inactive)	0.91 (inactive)	-0.457 (inactive)	2.06	-0.0963	-0.239	0.204	0.318
O=C1CCCC(C2=CCCCC2=O)C1 (stereo not given)	-0.496	-0.624	0.26	-0.67	1.01	0.567	0.475	1.02	-0.397	-0.242 (inactive)	0.18	0.211 (inactive)	0.0656 (inactive)	0.019 (inactive)	-0.222 (inactive)	-0.15	-0.0288	0.217	0.37	0.626
O=C1CCCC=C1C(CCc1ccccc1)OC(=O)c1ccc(Br)cc1 (stereo not given)	0.0508	-0.757	-0.0417	-0.612	0.0148	0.0039	-0.65	0.167	-0.254	0.063 (inactive)	-0.223	-3.61 (inactive)	0.96 (inactive)	0.111 (inactive)	0.171 (inactive)	0.0598	-0.218	-0.249	0.0696	-0.115
COC(=O)CC=C[C@H](C)[C@@H](OCc1cccc(Br)c1)[C@@H](C)[C@H](OC)C1CCCCC1	0.0864	-1.06	-0.484	-1.74	0.22	-0.0877	1.74	0.525	0.325	-3.27 (inactive)	-0.375	0.137 (inactive)	0.781 (inactive)	-1.05 (inactive)	-1.25 (inactive)	-0.243	-0.128	0.312	-0.119	0.341
COC(=O)[C@H](C)NC(=O)CCC1CC(OC(=O)NCc2ccc3c(c2)OCO3)CC2(CCCC(COC(=O)NCCc3ccccc3OC)O2)O1 (stereo not given in full)	0.911	0.638	-0.122	0.626	-0.0381	-0.0304	0.159	-0.0317	0.817	0.559 (inactive)	-0.0418	-0.643 (inactive)	0.301 (inactive)	0.0167 (inactive)	0.711 (inactive)	-0.0673	-0.154	0.465	0.182	-0.004
O=C(NN=C1C[C@@H](O)[C@@H](O)[C@@H]2[C@@H]3C(=O)N(C[C@@H]4CCCO4)C(=O)[C@@H]3CC[C@H]12)OCc1ccccc1	-0.0516	0.0327	-0.147	0.271	-0.606	-0.183	-0.0539	-0.793	0.717	0.304 (inactive)	-0.222	0.348 (inactive)	0.458 (inactive)	-0.834 (inactive)	-0.105 (inactive)	0.281	-0.341	0.146	0.219	-0.824
CO[C@H]1COC(=O)[C@@H](C)COC(=O)[C@@H](OCc2ccccc2)C=C[C@@H]1C	-0.328	-0.869	0.106	-0.648	-0.17	0.193	0.651	0.0823	-1.08	-0.415 (inactive)	0.007	-0.0174 (inactive)	0.304 (inactive)	-0.0293 (inactive)	-0.803 (inactive)	-0.136	-0.016	0.743	-0.253	0.214
